Experimental data from PubChem BioAssay.
Calls of active or inactive are those of the source.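 How the source made its calls, unless noted: active means inhibition above 20% together with a positive visual image hit; inconclusive means visual image hit but inhibition not above 20%; inactive means no visual image hit.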

Key:
[1] = inhibitors of TNFa-induced NFkB p65 translocation, primary screen, imaging, HUVEC, MLSMR starter and 10KST1 sets (AID 438); conditions: HUVEC TNFa-induced p65 nuclear translocation; cell count: measured here: nuclei count (cytotoxicity indicator), at 2.08 µM; inhibition: at 2 µM, stronger effect = higher value, 0% TNFa-plus-vehicle, 100% no-TNFa wells;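 further: compound added about 3h40 before a 20 min TNFalpha stimulation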;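 on inhibition: signal is the nuclear over cytoplasmic p65 intensity ratio per well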
[2] = reduction of polyQ htt aggregates in cells – imaging, exon1htt(103Q)mCFP cells, high-content imaging, primary screen (AID 483;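 active means visual image review flags a hit and inhibition of aggregation exceeds 20%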;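 further: compound exposure lasted 3 days before fixation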;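 on nuclei count: percent of the per-plate median nuclei count of sample wells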); conditions: exon1htt(103Q)mCFP cell line, aggregate imaging, at 2 µM; inhibition of aggregation: stronger effect = higher value; nuclei count: measured here: cell count, toxicity
[3] = endothelial E-selectin expression blockers – imaging, HUVEC, immunofluorescence, MLSMR starter and 10KST1 sets, primary screen (AID 487;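 active means visually confirmed hit in the image check and inhibition above 20%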;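 on inhibition: signal is fraction of cell area covered by stained E-selectin grains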;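 on nuclei count: 100% = median nuclei count of all wells on the same plate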); conditions: HUVEC TNFalpha-induced E-selectin immunofluorescence imaging, at 2 µM; inhibition: stronger effect = higher value; nuclei count: measured here: cell number, toxicity
[4] = molecular target: Voltage-gated potassium channel subunit beta-2 (Rattus norvegicus) (UniProt P62483); experiment: inhibitors of rat Kvbeta2 reductase activity – biochemical, NADPH fluorescence, primary screen (AID 622;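 active means fluorescence slope higher than the sample average by over 3 SD, cut at about -0.22 in these data, passing the limit was not always enough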;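 further: slope of raw intensity against log time taken from 70 to 1610 s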); conditions: recombinant KvBeta, 4-cyanobenzaldehyde reduction, at 10 µM, stronger effect = higher value
[5] = molecular target: Voltage-gated potassium channel subunit beta-2 (Rattus norvegicus) (UniProt P62483); experiment: enhancers of rat Kvbeta2 NADPH turnover – biochemical, NADPH fluorescence, primary screen (AID 623;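 active means NADPH fluorescence slope more negative than the mean of all samples by about 3 SD, 99.7% confidence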;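 further: fluorescence intensity change per second fitted from 20 to 320 s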); conditions: Recombinant KvBeta, NADPH fluorescence decrease slope, 10 min; at 10 µM; stronger effect = lower value
[6] = molecular target: Alpha-2C adrenergic receptor (Homo sapiens) (UniProt P18825); experiment: compounds altering alpha2C-coupled GIRK flux – cell-based, HEK293 alpha2C/GIRK1/2, thallium flux, primary screen (AID 624;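 active means fluorescence slope after compound addition differing from the mean of all screened samples at 99.7% confidence, in either direction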;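 further: slope of fluorescence ratio to pre-addition baseline per second over 15 to 24 s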); conditions: thallium flux BTC fluorescence, at 10 µM, actives lie on both sides
[7] = blockers of RIG-like receptor reporter activation – cell-based, Sendai virus stimulus, luciferase, 10K MLSCN set, TLR/RLR signaling modifier project, primary screen (AID 602276;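 active means inhibition at or above 50% at 10 µM; inactive means inhibition below 50%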;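 further: firefly luciferase from ISG56 promoter only with Renilla not read in this screen; 0% = Sendai virus plus DMSO and 100% = medium plus DMSO without virus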); conditions: HEK293 RL24 IRF3 luciferase reporter, at 10 µM, stronger effect = higher value
[8] = TLR3 IRF3 reporter activation blockers – cell-based, poly I:C stimulus, luciferase, 10K MLSCN set, primary screen (AID 602277;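 active means inhibition of the reporter signal at or above 50%; inactive means inhibition below 50%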); conditions: HEK293-TLR3 RL24 IRF3 luciferase reporter, at 10 µM, stronger effect = higher value

Sequence of Alpha-2C adrenergic receptor (Homo sapiens) (P18825 whole entry, looked up): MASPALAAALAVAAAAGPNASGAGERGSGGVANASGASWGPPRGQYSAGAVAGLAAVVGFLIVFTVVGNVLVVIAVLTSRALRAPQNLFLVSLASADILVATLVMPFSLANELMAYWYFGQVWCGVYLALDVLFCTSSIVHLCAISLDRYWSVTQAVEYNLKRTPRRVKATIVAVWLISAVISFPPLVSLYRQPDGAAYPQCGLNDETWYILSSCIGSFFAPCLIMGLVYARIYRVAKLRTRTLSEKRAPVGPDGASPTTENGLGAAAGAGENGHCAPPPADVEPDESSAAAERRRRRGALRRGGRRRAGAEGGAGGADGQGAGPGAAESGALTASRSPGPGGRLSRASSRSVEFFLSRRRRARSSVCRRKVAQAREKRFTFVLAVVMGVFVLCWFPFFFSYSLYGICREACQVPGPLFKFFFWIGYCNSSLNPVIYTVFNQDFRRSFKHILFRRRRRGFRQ
Sequence of Voltage-gated potassium channel subunit beta-2 (Rattus norvegicus) (P62483 whole entry, looked up): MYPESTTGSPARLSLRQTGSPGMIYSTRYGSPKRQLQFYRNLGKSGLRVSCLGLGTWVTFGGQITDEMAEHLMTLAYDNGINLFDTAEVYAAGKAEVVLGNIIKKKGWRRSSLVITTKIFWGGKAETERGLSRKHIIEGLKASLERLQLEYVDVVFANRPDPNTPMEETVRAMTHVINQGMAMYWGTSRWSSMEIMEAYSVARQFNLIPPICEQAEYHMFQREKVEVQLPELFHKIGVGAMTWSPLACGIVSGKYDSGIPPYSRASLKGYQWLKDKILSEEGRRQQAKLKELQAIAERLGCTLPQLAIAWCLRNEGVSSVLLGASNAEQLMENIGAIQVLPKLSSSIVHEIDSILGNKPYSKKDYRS

Row | SMILES | cell count [1] | inhibition [1] | inhibition of aggregation [2] | nuclei count [2] [%] | inhibition [3] | nuclei count [3] [%] | fluorescence slope [4] | NADPH fluorescence slope [5] | slope [6] | inhibition [7] | inhibition [8]
1 | C=C(C)COc1ccc(-c2nc(N)ncc2-c2ccc(OC)cc2)c(O)c1 | 278 | -9.5% (inactive) | 24.6% (inactive) | 69.5 | -120% (inactive) | 111 | -0.433 (inactive) | -2.4e-05 (inactive) | 0.00614 (inactive) | 5.72% (inactive) | 27.1% (inactive)
2 | Cc1noc(C)c1C(=O)N1CCN(C(=O)c2sc3cc(Cl)ccc3c2Cl)CC1 | 600 | -5.4% (inactive) | 0.7% (inactive) | 111 | -78.2% (inactive) | 100 | -0.328 (inactive) | -6.4e-05 (inactive) | 0.00474 (inactive) | 8.91% (inactive) | 9.68% (inactive)
3 | CNc1ccc(C(O)(C(F)(F)F)C(F)(F)F)cc1C(O)(C(F)(F)F)C(F)(F)F | 667 | 3.3% (inactive) | -7.5% (inactive) | 103 | 3.3% (inactive) | 92.8 | -0.616 (inactive) | -4.4e-05 (inactive) | 0.00297 (inactive) | 12.6% (inactive) | 18.9% (inactive)
4 | COC(=O)Cn1ncc2c(C)n(Cc3ccccc3)c(C)c2c1=O | 732 | -5.2% (inactive) | 15.7% (inactive) | 88.1 | -72.2% (inactive) | 122 | -0.563 (inactive) | -2.4e-05 (inactive) | 0.00743 (inactive) | -29.4% (inactive) | -89.1% (inactive)
5 | COc1ccc(-c2nc(SC)n(S(=O)(=O)c3ccccc3)n2)cc1 | 683 | -1.9% (inactive) | 7.6% (inactive) | 99.4 | -122% (inactive) | 109 | -0.476 (inactive) | 9.5e-05 (inactive) | 0.00851 (inactive) | -26% (inactive) | -119% (inactive)
6 | COCCNC(=O)C(c1cccs1)N(C(=O)Cn1nnc2ccccc21)c1ccccc1 (stereo not drawn) | 385 | 5.9% (inactive) | 0.7% (inactive) | 98.9 | 24.6% (inactive) | 93.8 | -0.506 (inactive) | -1.1e-05 (inactive) | 0.00629 (inactive) | 10.7% (inactive) | 6.48% (inactive)
7 | CCN1CCN(CCCNC(=O)c2cc3sccc3n2CC)CC1 | 605 | 11% (inactive) | -0.9% (inactive) | 105 | 37.9% (inactive) | 108 | -0.586 (inactive) | -3.5e-05 (inactive) | 0.00699 (inactive) | -14.9% (inactive) | 15.5% (inactive)
8 | CC1Cc2nc(SCC(=O)N3CCCc4ccccc43)n(C)c(=O)c2S1 (stereo not drawn) | 647 | 0.5% (inactive) | -0.9% (inactive) | 46.7 | 5.3% (inactive) | 118 | -0.543 (inactive) | -1.5e-05 (inactive) | 0.00618 (inactive) | 6% (inactive) | 20.4% (inactive)
9 | CCC(C)NC(=O)CCNS(=O)(=O)c1ccc(Br)cc1 (stereo not drawn) | 605 | -17% (inactive) | 17.5% (inactive) | 66.3 | -109% (inactive) | 118 | -0.325 (inactive) | 6.7e-06 (inactive) | 0.00362 (inactive) | 3.69% (inactive) | 33% (inactive)
10 | CC(C)=CCC(C)(C)C1OCCN1C(=O)c1ccccc1 (stereo not drawn) | 450 | 1.5% (inactive) | 1.2% (inactive) | 116 | 10.2% (inactive) | 106 | -0.444 (inactive) | 2e-05 (inactive) | 0.00511 (inactive) | 8.82% (inactive) | 12.9% (inactive)
11 | COc1ccc(C(=O)COC(=O)CCn2nnc(-c3cccs3)n2)cc1 | 237 | 2.2% (inactive) | 20% (inactive) | 78.6 | 56.4% (inactive) | 73.7 | -0.426 (inactive) | 1.6e-05 (inactive) | 0.00571 (inactive) | -6.55% (inactive) | -7.1% (inactive)
12 | COc1ccc(CNS(=O)(=O)c2ccc3oc(C(=O)O)c(C)c3c2)cc1 | 624 | -4.4% (inactive) | -6% (inactive) | 75.2 | -31.4% (inactive) | 114 | -0.466 (inactive) | 8.2e-05 (inactive) | 0.00607 (inactive) | 15.6% (inactive) | 20.3% (inactive)
13 | COc1ccc(CCn2c(-c3ccco3)nc3ccccc3c2=O)cc1OC | 425 | -0.6% (inactive) | 2.8% (inactive) | 107 | -99.5% (inactive) | 120 | -0.402 (inactive) | -6.5e-05 (inactive) | 0.00555 (inactive) | -9.43% (inactive) | -5.38% (inactive)
14 | Cc1cc2c(cc(C(=O)OCC(=O)NCc3cccs3)n2C(C)C)o1 | 379 | 9.9% (inactive) | 7.7% (inactive) | 106 | -156% (inactive) | 95.3 | -0.586 (inactive) | -5.1e-05 (inactive) | 0.00376 (inactive) | 20.7% (inactive) | 77.6% (active)
15 | O=C(C1CCCO1)N1CCc2ccccc21 (stereo not drawn) | 445 | 6% (inactive) | -16.9% (inactive) | 108 | -32.9% (inactive) | 108 | -0.404 (inactive) | 5.9e-05 (inactive) | 0.00647 (inactive) | 9.45% (inactive) | 36.8% (inactive)
16 | O=C(CCNS(=O)(=O)c1ccc(Br)s1)N1CCCCC1 | 380 | 0.3% (inactive) | -2% (inactive) | 99.9 | -86.3% (inactive) | 106 | -0.494 (inactive) | -3.4e-05 (inactive) | 0.00623 (inactive) | -0.525% (inactive) | 7.37% (inactive)
17 | CCC(=O)c1ccc(OCC(O)CN2CCN(S(=O)(=O)N3CCCCC3)CC2)cc1 (stereo not drawn) | 450 | 1.3% (inactive) | -4.1% (inactive) | 102 | -47.7% (inactive) | 184 | -0.592 (inactive) | -1.7e-05 (inactive) | 0.00309 (inactive) | 14.1% (inactive) | 9.85% (inactive)
18 | CN1CCN(c2nc3c(c(=O)[nH]c(=O)n3C)n2CCOc2ccccc2)CC1 | 311 | 6.2% (inactive) | 0.9% (inactive) | 108 | -45.8% (inactive) | 116 | -0.489 (inactive) | -4.3e-05 (inactive) | 0.00596 (inactive) | 3.18% (inactive) | 27.3% (inactive)
19 | Fc1ccc(-c2nnc(CN3CCN(c4ncc(C(F)(F)F)cc4Cl)CC3)o2)cc1 | 405 | -14.7% (inactive) | 8.2% (inactive) | 111 | -9.8% (inactive) | 124 | -0.435 (inactive) | -8.4e-06 (inactive) | 0.00518 (inactive) | 8.36% (inactive) | -7.66% (inactive)
20 | CCOC(=O)c1cc2ccc(OC)c(OC)c2c(=O)s1 | 452 | 4.9% (inactive) | -3.4% (inactive) | 102 | 36.3% (inactive) | 108 | -0.396 (inactive) | -2.4e-05 (inactive) | 0.00363 (inactive) | -11.9% (inactive) | -12.5% (inactive)
21 | Cc1ccc(C)c(N(CC(=O)NC2CCCC2)C(=O)CCCC(=O)Nc2ccccn2)c1 | 516 | -18.3% (inactive) | 7.5% (inactive) | 93.9 | -50.6% (inactive) | 95.7 | -0.539 (inactive) | -4.4e-05 (inactive) | 0.00581 (inactive) | 13.6% (inactive) | 27.2% (inactive)
22 | COc1cccc(CN=CC2=C(O)CC(C)(C)CC2=O)c1OC | 326 | -18.3% (inactive) | -1.8% (inactive) | 99.6 | -1.5% (inactive) | 111 | -0.468 (inactive) | 9.7e-05 (inactive) | 0.00629 (inactive) | 1.64% (inactive) | 3.58% (inactive)
23 | COCCNC(=O)c1ccc(CS(=O)(=O)c2ccc(OC)cc2)o1 | 636 | 4.1% (inactive) | -4.8% (inactive) | 96.8 | 5.3% (inactive) | 124 | -0.583 (inactive) | -5.4e-05 (inactive) | 0.00675 (inactive) | 9.76% (inactive) | 25.7% (inactive)
24 | Cn1c(=O)c2c(nc(CN3CCc4ccccc4C3)n2Cc2cccc(Cl)c2)n(C)c1=O | 646 | 8% (inactive) | 0.6% (inactive) | 102 | -22.8% (inactive) | 124 | -0.575 (inactive) | -4.8e-05 (inactive) | 0.00753 (inactive) | 19.5% (inactive) | -58.7% (inactive)
25 | Cc1cc(C(=O)Nc2c(F)cc(F)cc2Br)no1 | 338 | -3.2% (inactive) | 25.8% (inactive) | 94.4 | -143% (inactive) | 103 | -0.58 (inactive) | 1.4e-05 (inactive) | 0.0051 (inactive) | 3.46% (inactive) | -12% (inactive)
26 | Cc1ccc(S(=O)(=O)C2(C(=O)N3CCCCCC3)CC2)cc1 | 439 | -0.7% (inactive) | -0.7% (inactive) | 102 | -46.5% (inactive) | 122 | -0.611 (inactive) | 4.7e-05 (inactive) | 0.00663 (inactive) | 8.56% (inactive) | 1.57% (inactive)
27 | CC(=O)c1ccc2c3c(cccc13)C(=O)N(c1c(C)nn(C)c1C)C2=O | 655 | -4.4% (inactive) | -24.6% (inactive) | 108 | -14% (inactive) | 97.5 | -0.633 (inactive) | -5.6e-06 (inactive) | 0.00453 (inactive) | 6.92% (inactive) | -10.1% (inactive)
28 | CCOc1cc2oc(=O)c3c(c2cc1Cl)CCC3 | 400 | -2.6% (inactive) | 5.2% (inactive) | 104 | -24.1% (inactive) | 106 | -0.482 (inactive) | 1.7e-05 (inactive) | 0.00626 (inactive) | -5.28% (inactive) | -30.2% (inactive)
